Measurements published in PubChem BioAssay (NCATS).
Results filed as inconclusive are left out. Where a call stands in place of a potency, no number is given. Active and inactive are the calls of the source. Unless noted, the call rests on the fitted dose curve; in most records, active means well fitted curve in the direction sought with a large enough effect; inconclusive means small, poorly fitted or top-dose-only effect, or another doubt; inactive means no such curve, though single readings can be large; an effect the other way counts as inactive or inconclusive.

Key:
[1] = qHTS for Inhibitors of Cell Surface uPA Generation: Validation Assay (AID 493164);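 further: RAW 264.7 macrophage cells exposed to compound for 18 h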
Procedure, shortened: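 RAW 264.7, 4000 cells/well, o/n plating; cpd 7-pt 1:5 dilution 2.45 nM–38.3 uM final; 18 h, 37 C/5% CO2; ATP-Lite, 5 s luminescence exposure.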

[2] = molecular target: Galactokinase (Homo sapiens) (UniProt P51570); assay: qHTS Validation Assay for Inhibitors of Human Galactokinase (GALK) (AID 493189)
Galactokinase (Homo sapiens), sequence (P51570 whole entry, looked up): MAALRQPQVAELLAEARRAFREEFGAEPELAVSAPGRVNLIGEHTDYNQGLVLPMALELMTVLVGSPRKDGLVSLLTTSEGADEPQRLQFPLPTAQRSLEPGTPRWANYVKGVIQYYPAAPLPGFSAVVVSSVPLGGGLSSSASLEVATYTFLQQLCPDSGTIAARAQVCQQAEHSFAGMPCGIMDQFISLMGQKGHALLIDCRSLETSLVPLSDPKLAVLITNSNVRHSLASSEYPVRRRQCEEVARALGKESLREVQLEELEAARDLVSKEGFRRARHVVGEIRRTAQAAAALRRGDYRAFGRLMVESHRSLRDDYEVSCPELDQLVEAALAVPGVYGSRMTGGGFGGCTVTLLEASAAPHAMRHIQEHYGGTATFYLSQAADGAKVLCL
Procedure, shortened: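 Luminescence from leftover ATP (Kinase-Glo Plus, 10 min) served as read-out after a 1 h room-temperature reaction of 5 nM GALK, 100 uM galactose and 35 uM ATP at pH8.0.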

[3] = Validation screen for small molecules that induce DNA re-replication in SW480 colon adenocarcinoma cells (AID 504364); further: potency means the concentration at half of the fitted maximal effect
Procedure, shortened: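 SW480 cells seeded at 250 per well were exposed to compound or DMSO for 48 hr at 37 C, 5% CO2, then stained with Hoechst for 40 min. DNA content per nucleus was imaged (405 nm ex, 500-530 nm em).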

[4] = molecular target: Peptidyl-prolyl cis-trans isomerase NIMA-interacting 1 (Homo sapiens) (UniProt Q13526); assay: qHTS Validation Assay to Find Inhibitors of Pin1 (AID 504536; active means well fitted inhibition curve with a large enough effect in the polarisation, with a control signal flat, not every such curve was filed as active; the % refers to the polarisation)
Peptidyl-prolyl cis-trans isomerase NIMA-interacting 1 (Homo sapiens), sequence (Q13526 whole entry, looked up): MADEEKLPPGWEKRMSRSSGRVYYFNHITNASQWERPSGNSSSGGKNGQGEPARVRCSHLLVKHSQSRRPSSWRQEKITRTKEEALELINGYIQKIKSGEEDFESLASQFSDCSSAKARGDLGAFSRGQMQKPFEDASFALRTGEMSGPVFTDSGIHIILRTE
Procedure, shortened: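 Fluorescence polarization competition: compounds (titration) displace HiFluor-488-labeled Pin1-1b peptide from Pin1 (0.3 uM final) in pH 7.5 HEPES buffer with DTT, 10 min at room temperature; %Activity normalized to no-enzyme wells, curves fitted.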

[5] = molecular target: Phosphoglycerate kinase, glycosomal (Trypanosoma brucei brucei) (UniProt P07378); assay: qHTS Validation Assay to Find Inhibitors of Phosphoglycerate Kinase (AID 504547)
Phosphoglycerate kinase, glycosomal (Trypanosoma brucei brucei), sequence (P07378 whole entry, looked up): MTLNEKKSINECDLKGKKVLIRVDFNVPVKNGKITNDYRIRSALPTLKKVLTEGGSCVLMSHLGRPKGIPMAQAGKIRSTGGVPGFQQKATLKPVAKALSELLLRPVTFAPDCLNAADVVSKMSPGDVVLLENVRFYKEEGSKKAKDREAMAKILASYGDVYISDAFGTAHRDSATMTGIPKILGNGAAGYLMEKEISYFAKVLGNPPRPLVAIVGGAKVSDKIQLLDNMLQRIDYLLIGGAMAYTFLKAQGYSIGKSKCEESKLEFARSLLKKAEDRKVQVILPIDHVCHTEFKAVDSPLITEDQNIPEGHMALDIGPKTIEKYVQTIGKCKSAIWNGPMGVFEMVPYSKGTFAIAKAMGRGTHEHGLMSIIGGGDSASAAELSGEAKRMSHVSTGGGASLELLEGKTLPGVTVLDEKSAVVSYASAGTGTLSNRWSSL
Procedure, shortened: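 Inhibition of the enzyme is judged by a Kinase-Glo Plus luminescent signal following a one-hour incubation at room temperature. Because 1,3-BPG is unstable, it is made in situ by GAPDH at 100nM final; no-PGK wells define the baseline.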

[6] = molecular target: phosphoglycerate mutase (Leishmania major) (UniProt Q4Q090); assay: qHTS Validation Assay to Find Inhibitors of Phosphoglycerate Mutase (AID 504548); settings: Potency: inhibition qHTS; further: series mostly up to about 58 µM
phosphoglycerate mutase (Leishmania major), sequence (Q4Q090 1-553): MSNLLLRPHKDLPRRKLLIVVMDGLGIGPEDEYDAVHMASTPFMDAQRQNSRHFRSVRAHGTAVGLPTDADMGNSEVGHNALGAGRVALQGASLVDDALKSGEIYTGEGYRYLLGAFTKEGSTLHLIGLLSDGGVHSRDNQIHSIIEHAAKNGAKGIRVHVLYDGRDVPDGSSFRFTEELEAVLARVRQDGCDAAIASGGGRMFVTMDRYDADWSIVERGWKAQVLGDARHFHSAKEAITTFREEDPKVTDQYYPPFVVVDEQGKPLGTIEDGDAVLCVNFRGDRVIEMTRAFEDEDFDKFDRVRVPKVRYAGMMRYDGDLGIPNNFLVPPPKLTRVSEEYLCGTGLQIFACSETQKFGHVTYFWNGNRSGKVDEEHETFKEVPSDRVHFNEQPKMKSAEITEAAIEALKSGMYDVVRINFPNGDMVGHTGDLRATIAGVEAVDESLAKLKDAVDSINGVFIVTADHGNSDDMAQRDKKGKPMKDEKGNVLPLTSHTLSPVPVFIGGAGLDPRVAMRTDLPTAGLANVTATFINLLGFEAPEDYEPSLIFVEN
Procedure, shortened: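 Lm PGAM at 1.25 nM final with substrate in 100 mM TEA pH 7.6, 5 mM MgCl2, 0.01% Tween-20; 45 min at room temperature. Kinase-GloPlus added, 10 min, end-point luminescence read.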

[7] = molecular target: Ubiquitin carboxyl-terminal hydrolase 1 (Homo sapiens) (UniProt O94782); assay: Inhibitors of USP1/UAF1: Pilot qHTS (AID 504865);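 further: rhodamine fluorescence freed from ubiquitin-rhodamine substrate followed over time; top concentration of the series differs between compounds; nearly all actives have a fitted effect of over 35% in size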
Ubiquitin carboxyl-terminal hydrolase 1 (Homo sapiens), sequence (O94782 whole entry, looked up): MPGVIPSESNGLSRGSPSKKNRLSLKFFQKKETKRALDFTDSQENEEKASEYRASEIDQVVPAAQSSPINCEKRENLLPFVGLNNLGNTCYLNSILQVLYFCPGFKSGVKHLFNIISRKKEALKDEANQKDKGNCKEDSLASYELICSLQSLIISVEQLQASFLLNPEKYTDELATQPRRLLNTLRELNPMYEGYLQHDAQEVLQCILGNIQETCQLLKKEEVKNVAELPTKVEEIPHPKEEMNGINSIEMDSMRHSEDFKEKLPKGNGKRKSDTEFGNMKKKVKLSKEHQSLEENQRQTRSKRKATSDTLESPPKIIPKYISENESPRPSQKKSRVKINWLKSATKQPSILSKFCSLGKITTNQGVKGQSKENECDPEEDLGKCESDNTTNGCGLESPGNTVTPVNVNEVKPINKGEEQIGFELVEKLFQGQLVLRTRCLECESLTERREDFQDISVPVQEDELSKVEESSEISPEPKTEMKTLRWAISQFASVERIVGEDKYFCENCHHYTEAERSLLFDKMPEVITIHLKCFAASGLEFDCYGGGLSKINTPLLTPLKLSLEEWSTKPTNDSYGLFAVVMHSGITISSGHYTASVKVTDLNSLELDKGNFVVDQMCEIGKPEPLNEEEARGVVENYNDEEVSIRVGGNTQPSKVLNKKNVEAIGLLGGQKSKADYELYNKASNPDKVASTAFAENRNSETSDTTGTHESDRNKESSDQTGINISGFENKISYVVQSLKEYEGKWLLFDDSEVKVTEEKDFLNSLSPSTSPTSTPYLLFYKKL
Procedure, shortened: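 1nM USP1/UAF1 + cpd, 15 min RT; start w/ Ub-Rho 150nM final; kinetic FL 480/540 nm, 6 reads q60 s. Buffer 50mM HEPES pH 7.8, 0.5mM EDTA, 1mM TCEP, 0.01% Tween-20, 0.1 mg/ml BSA.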

[8] = qHTS for Inhibitors of ATXN expression: Validation of Cytotoxic Assay (AID 588349)
Procedure, shortened: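 HEK293 cells were dosed with titrated compounds for 72 hr at 37 degrees C. Viability was read by CellTiter Glo luminescence, with intracellular ATP as the marker of cell survival.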

[9] = qHTS for Inhibitors of ATXN expression: Validation (AID 588378); further: nearly all actives have a fitted effect of over 75% in size; further: potency means the concentration at half of the fitted maximal effect
Procedure, shortened: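 Cells: HEK293-ATXN2-FFLuc, phenol-red free DMEM, 2 h attachment. Compound pin-transfer, 24 h, 37 degrees C, 5% CO2. CellTiter-Fluor 30 min, Ex405/Em525; Bright-Glo 5 min, luminescence 2 s exposure.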

[10] = Nrf2 qHTS screen for inhibitors: Validation (AID 493153; active means well fitted inhibition curve with a large enough effect in the main read-out, with a control signal flat, not every such curve was filed as active; further: potency means the concentration at half of the fitted maximal effect); settings: Potency: luciferase luminescence; viability change: measured here: cytotoxicity max response
Procedure, shortened: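 A549 cells carrying an ARE-driven firefly luciferase reporter, in 5% FBS OPTI-MEM, were treated with compounds in concentration-response for 18-24 h at 37°C. Viability was read by CellTiter-Fluor fluorescence, then Nrf2 activity by luciferase luminescence.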

[11] = molecular target: DNA dC->dU-editing enzyme APOBEC-3G (Homo sapiens) (UniProt Q9HC16); assay: qHTS for inhibitors of Vif-A3G interactions: Validation (AID 588379)
DNA dC->dU-editing enzyme APOBEC-3G (Homo sapiens), sequence (Q9HC16 whole entry, looked up): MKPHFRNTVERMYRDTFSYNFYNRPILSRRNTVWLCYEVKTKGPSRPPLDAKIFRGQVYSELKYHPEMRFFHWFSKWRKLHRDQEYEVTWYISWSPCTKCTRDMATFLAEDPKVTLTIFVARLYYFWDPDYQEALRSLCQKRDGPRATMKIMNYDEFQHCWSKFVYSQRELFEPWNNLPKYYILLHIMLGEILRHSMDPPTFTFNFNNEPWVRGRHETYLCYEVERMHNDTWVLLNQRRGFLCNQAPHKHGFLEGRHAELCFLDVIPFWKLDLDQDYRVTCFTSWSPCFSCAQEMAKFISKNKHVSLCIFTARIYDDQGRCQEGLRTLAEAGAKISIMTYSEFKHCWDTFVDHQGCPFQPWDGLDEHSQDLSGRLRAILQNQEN
Procedure, shortened: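 HeLa cells stably expressing Vif and A3G-eYFP, 700 cells/well, incubated overnight at 37 deg C, then exposed to compound overnight at 37 deg C. Inhibition of Vif-mediated degradation read as increased yellow fluorescence (Ex 488/Em 500-530) by laser-scanning cytometry.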

COc1ccc2c(c1)c(CC(=O)O)c(C)n2C(=O)c1ccccc1
outcome [1]: inactive | Potency [2]: inactive | Potency [3]: inactive | Potency [4]: inactive | Potency [5]: inactive | Potency [6]: inactive | Potency [7]: inactive | Potency [8]: inactive | Potency [9]: inactive

C[C@H]1CC2C3CCC4=CC(=O)C=C[C@]4(C)[C@@]3(Cl)[C@@H](O)C[C@]2(C)[C@@]1(O)C(=O)CO (stereo not given in full)
Potency [10]: 16.4 nM (active) | viability change [10]: 4.17% | outcome [1]: inactive | Potency [4]: inactive | Potency [5]: inactive | Potency [6]: inactive | Potency [8]: inactive | Potency [9]: inactive

CCCCCCC(=O)OC1CC(C)(C)NC(C)(C)C1
Potency [10]: inactive | viability change [10]: 2.37% | outcome [1]: inactive | Potency [4]: inactive | Potency [6]: inactive | Potency [7]: inactive | Potency [8]: inactive | Potency [9]: inactive

COc1ccc(NC(=O)c2ccc(-c3ccc(-c4noc(C)n4)cc3C)cc2)cc1N1CCN(C)CC1
Potency [10]: inactive | viability change [10]: -8.26% | Potency [2]: inactive | Potency [3]: inactive | Potency [4]: inactive | Potency [5]: inactive | Potency [6]: inactive | Potency [7]: inactive | Potency [9]: 22400 nM (active)

CCn1c(=O)[nH]c2cc(Cl)c(Cl)cc21
outcome [1]: inactive | Potency [2]: inactive | Potency [3]: inactive | Potency [4]: inactive | Potency [5]: inactive | Potency [6]: inactive | Potency [7]: inactive | Potency [8]: inactive | Potency [9]: inactive | Potency [11]: inactive

CCc1ccc2c(-c3cccc(Cl)c3)nc(=O)n(CC)c2n1
Potency [10]: inactive | viability change [10]: 1.57% | outcome [1]: inactive | Potency [4]: inactive | Potency [5]: inactive | Potency [6]: inactive | Potency [7]: inactive | Potency [8]: inactive | Potency [9]: inactive | Potency [11]: inactive

C[C@]12C=CC(=O)C=C1CC[C@@H]1C2=CC[C@]2(C)[C@@H](C(=O)CN3CCN(c4cc(N5CCCC5)nc(N5CCCC5)n4)CC3)CC[C@@H]12
Potency [10]: inactive | viability change [10]: -17.1% | outcome [1]: inactive | Potency [4]: inactive | Potency [5]: inactive | Potency [6]: inactive | Potency [8]: inactive

COc1ccccc1N1CCN(CCN(C(=O)c2ccc(F)cc2)c2ccccn2)CC1
outcome [1]: inactive | Potency [2]: inactive | Potency [3]: inactive | Potency [4]: inactive | Potency [5]: inactive | Potency [6]: inactive | Potency [7]: inactive | Potency [8]: inactive | Potency [9]: inactive

Nc1nc2c(nc(Br)n2C2OC3COP(=O)(O)O[C@@H]3C2O)c(=O)[nH]1 (stereo not given in full)
Potency [10]: inactive | viability change [10]: 2.34% | outcome [1]: inactive | Potency [4]: inactive | Potency [5]: inactive | Potency [6]: inactive | Potency [7]: inactive | Potency [8]: inactive | Potency [9]: inactive

Nc1ncnc2c1nc(Br)n2C1OC2COP(=O)(O)O[C@@H]2C1O (stereo not given in full)
Potency [10]: inactive | viability change [10]: 1.09% | outcome [1]: inactive | Potency [4]: inactive | Potency [5]: inactive | Potency [6]: inactive | Potency [7]: inactive | Potency [8]: inactive | Potency [9]: inactive

NC[C@@H]1O[C@H](c2ccccc2)Cc2c1ccc(O)c2O
Potency [10]: inactive | viability change [10]: -1.5% | outcome [1]: inactive | Potency [4]: inactive | Potency [5]: inactive | Potency [7]: inactive | Potency [8]: inactive | Potency [9]: inactive | Potency [11]: inactive

C=C1C[C@@]23CC[C@H]4[C@@](C)(CCC[C@@]4(C)C(=O)O)[C@@H]2CC[C@]1(O)C3
Potency [10]: inactive | viability change [10]: -13.4% | outcome [1]: inactive | Potency [4]: inactive | Potency [7]: inactive | Potency [8]: inactive | Potency [9]: inactive

Clc1nccc2c1ccc1ccccc12
outcome [1]: inactive | Potency [2]: inactive | Potency [3]: inactive | Potency [4]: inactive | Potency [5]: inactive | Potency [6]: inactive | Potency [7]: inactive | Potency [8]: inactive | Potency [9]: inactive

C[C@](Cc1ccc(O)c(O)c1)(NN)C(=O)O
Potency [10]: inactive | viability change [10]: -1.27% | outcome [1]: inactive | Potency [4]: inactive | Potency [6]: inactive | Potency [7]: inactive | Potency [8]: inactive | Potency [9]: inactive

CCCn1c(=O)c(C)cn2nc(N)nc12
Potency [10]: inactive | viability change [10]: -13% | outcome [1]: inactive | Potency [4]: inactive | Potency [5]: inactive | Potency [6]: inactive | Potency [7]: inactive | Potency [8]: inactive | Potency [11]: inactive

CN1Cc2sccc2C(c2ccc(O)c(O)c2)C1 (stereo not given)
Potency [10]: inactive | viability change [10]: 12.4% | outcome [1]: inactive | Potency [4]: inactive | Potency [5]: inactive | Potency [6]: inactive | Potency [7]: inactive | Potency [9]: inactive

CCCCCCCCCCCCCCCCCCOC[C@H](COP(=O)([O-])OCC[N+](C)(C)C)OC
outcome [1]: inactive | Potency [2]: inactive | Potency [3]: inactive | Potency [4]: inactive | Potency [5]: inactive | Potency [6]: inactive | Potency [7]: inactive | Potency [9]: inactive

CC(C)C[C@H](NC(=O)C1OC1C(=O)O)C(=O)NCCCCN=C(N)N (stereo not given in full)
outcome [1]: inactive | Potency [2]: inactive | Potency [3]: inactive | Potency [4]: inactive | Potency [5]: inactive | Potency [6]: inactive | Potency [7]: inactive

CNCCNS(=O)(=O)c1cccc2cnccc12
outcome [1]: inactive | Potency [2]: inactive | Potency [3]: inactive | Potency [4]: inactive | Potency [5]: inactive | Potency [6]: inactive | Potency [7]: inactive | Potency [8]: inactive

CN1CCc2cc(Cl)c(O)cc2[C@@H](c2ccccc2)C1
Potency [10]: inactive | viability change [10]: 5.24% | outcome [1]: inactive | Potency [4]: inactive | Potency [5]: inactive | Potency [6]: inactive | Potency [9]: inactive | Potency [11]: inactive

C=C1C(=O)O[C@@H]2[C@H]3O[C@]3(C)CCC=C(C)CC[C@@H]12
outcome [1]: inactive | Potency [2]: inactive | Potency [3]: inactive | Potency [4]: inactive | Potency [5]: inactive | Potency [6]: inactive | Potency [11]: inactive

CCC1(O)CC2CN(CCc3c([nH]c4ccccc34)[C@@](C(=O)OC)(c3cc4c(cc3OC)N(C)C3[C@]45CCN4CC=C[C@@](CC)([C@@H](OC(C)=O)[C@]3(O)C(=O)OC)[C@H]45)C2)C1 (stereo not given in full)
outcome [1]: inactive | Potency [2]: inactive | Potency [3]: 20.6 nM (active) | Potency [4]: inactive | Potency [5]: inactive | Potency [6]: inactive

C=C1C[C@@]23CC[C@H]4[C@@](C)(CCC[C@@]4(C)C(=O)OC4OC(CO)C(O)C(O)C4O)[C@@H]2CC[C@]1(OC1OC(CO)C(O)C(O)C1OC1OC(CO)C(O)C(O)C1O)C3 (stereo not given in full)
Potency [10]: inactive | viability change [10]: -3.06% | outcome [1]: inactive | Potency [4]: inactive | Potency [5]: inactive | Potency [6]: inactive | Potency [7]: inactive | Potency [8]: inactive | Potency [9]: inactive

CC(C)NC[C@H](O)COc1cccc2ccccc12
Potency [10]: inactive | viability change [10]: -4.73% | Potency [4]: inactive | Potency [7]: inactive | Potency [8]: inactive | Potency [11]: inactive

COc1ccc(CCn2nnnc2C2(c3ccc(C)cc3)CC2)cc1
Potency [10]: inactive | viability change [10]: 2.86% | outcome [1]: inactive | Potency [4]: inactive | Potency [5]: inactive | Potency [6]: inactive | Potency [8]: inactive | Potency [9]: inactive

Cc1cccc(C(=O)NCN2CCN(c3ccccc3C#N)CC2)c1
outcome [1]: inactive | Potency [2]: inactive | Potency [3]: inactive | Potency [4]: inactive | Potency [5]: inactive | Potency [6]: inactive | Potency [7]: inactive | Potency [8]: inactive | Potency [9]: inactive | Potency [11]: inactive
